Source: PubChem BioAssay (NCI)
This is part of a sample that, as a whole, favours compounds with a hit. Of some 83,000 tested, about 20% had one in any assay.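 Single-dose data. Exposure time 48 hours. Values below 10 considered active.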 A number with no mark means an inactive call. Active and inactive are the calls of the source.

Tests used:
Assay in all cases: NCI-60 one-dose screen, 48 h (100 = growth as untreated, 0 = no growth, -100 = all killed)
Details in all cases: 10 µM unless noted
NCI-H23 lung = system: NCI-H23 lung
NCI-H322M lung = system: NCI-H322M lung
NCI-H460 lung = system: NCI-H460 lung
HOP-92 NSCLC = system: HOP-92 NSCLC
NCI-H522 lung = system: NCI-H522 lung
A549/ATCC NSCLC = system: A549/ATCC NSCLC
786-0 renal = system: 786-0 renal
COLO 205 colon = system: COLO 205 colon
DU-145 prostate = system: DU-145 prostate
K-562 leukemia = system: K-562 leukemia
MALME-3M melanoma = system: MALME-3M melanoma
MDA-MB-231 breast = system: MDA-MB-231 breast
RXF 393 renal = system: RXF 393 renal
SF-268 CNS = system: SF-268 CNS
SF-295 CNS = system: SF-295 CNS
SF-539 CNS = system: SF-539 CNS
UACC-257 melanoma = system: UACC-257 melanoma
M14 melanoma = system: M14 melanoma
HCT-15 colon = system: HCT-15 colon
HOP-62 NSCLC = system: HOP-62 NSCLC

Row | SMILES | growth (NCI-H23 lung) | growth (NCI-H322M lung) | growth (NCI-H460 lung) | growth (HOP-92 NSCLC) | growth (NCI-H522 lung) | growth (A549/ATCC NSCLC) | growth (786-0 renal) | growth (COLO 205 colon) | growth (DU-145 prostate) | growth (K-562 leukemia) | growth (MALME-3M melanoma) | growth (MDA-MB-231 breast) | growth (RXF 393 renal) | growth (SF-268 CNS) | growth (SF-295 CNS) | growth (SF-539 CNS) | growth (UACC-257 melanoma) | growth (M14 melanoma) | growth (HCT-15 colon) | growth (HOP-62 NSCLC)
1 | O=C(NCCCN1CCC(N2CCCCC2)CC1)C1=Cc2cc(Br)ccc2OC1 | 56.2% | 69.2% | 13.8% | 80.7% | 31% | 49.1% | 53.5% | 46.1% | 68.7% | 14.8% | 97.9% | 17.6% | 52.3% | 50.2% | 3.29% (active) | 87.4% | 59.8% | 38.7% | 41.1% | 
2 | Cc1ccc(Nc2nc(N)c3ccccc3n2)cc1Cl | 53.8% | 73.5% | 56.8% | 54.3% | 41% | 48.1% | 80.9% | 54.5% | 45.9% | 51.3% |  | 27.2% | 80.4% | 78.5% |  | 81.5% | 108% | 80.3% | 49.9% | 
3 | COc1ccc(/C(C#N)=C/c2nc3c(N4CCOCC4)nc(Cl)nc3n2C)cc1OC | 24% |  | -15.2% (active) | -12.2% (active) | -28.4% (active) | 21.1% | -61.5% (active) |  | 8.07% (active) | 0.867% (active) | 32.7% | 9.29% (active) | -67.5% (active) | 14.5% | -6.46% (active) | -26.5% (active) | 16.2% | -49.1% (active) | -40.8% (active) | 25.3%
4 | COc1ccc(OC)c(NC(=O)/C(C#N)=C/c2ccco2)c1 | 96.6% |  | 107% | 51.1% | 45.5% | 93.8% | 100% | 92.8% | 116% | 88.5% | 80.3% | 85.1% | 113% | 105% | 98% | 94.7% | 90.7% | 99.2% | 91.2% | 90.8%
5 | Cc1cc(Nc2ccc(OCc3ccccc3)cc2)nc2cc(O)ccc12 | 55% |  | 47.2% | 15.8% | 53.2% | 66.6% | 72.2% | 21.9% | 86.4% | 5.02% (active) | 43.6% | 37.7% | 93.7% | 79.8% |  | 97.5% | 43.7% | 40.4% | 16.9% | 57.7%
6 | Cn1c(/C=C(\C#N)c2cccc(C(F)(F)F)c2)nc2c(N3CCOCC3)nc(Cl)nc21 | 16% |  | 26.7% | -77.4% (active) | -56% (active) | 33.6% | -74.2% (active) |  | -80.3% (active) | -12.2% (active) | -21.8% (active) | -70.1% (active) | -92.2% (active) | -50.8% (active) | 85.1% | -79.9% (active) | -64.5% (active) | -77.3% (active) | -37.3% (active) | 
7 | COc1ccc(/C=C2\SC(=Nc3ccccc3)NC2=O)cc1 | 21.6% |  | -79.4% (active) | -64.5% (active) | -85.6% (active) | -74.8% (active) | -92.8% (active) | -94.3% (active) | -50.8% (active) | -64.2% (active) | -86% (active) | -83% (active) | -95.5% (active) | -82.5% (active) |  | -96.2% (active) | -91.8% (active) | -79.8% (active) | -44.5% (active) | -95.3% (active)
8 | O=c1c(-c2nc3ccccc3[nH]2)cc2ccccc2n1Cc1cn(Cc2ccccc2Cl)nn1 | 56.9% |  | 6.86% (active) | 11.3% | 45.1% | 15.4% | -20.2% (active) | 54% | 18.1% | 30.7% | 5.45% (active) | -21% (active) | 13.1% | 45.2% | 32.9% | 4.13% (active) | 56.8% | 38.4% | 19.7% | 35.1%
9 | NCCOc1ccccc1/C=C1\c2ccccc2-c2ccc([N+](=O)[O-])cc21 | 1.49% (active) |  | -85.1% (active) | -1.14% (active) | 21.3% | -74.6% (active) | -41.5% (active) | -75.4% (active) | -42.3% (active) | -44.9% (active) | 26% | 17.9% | 1.55% (active) | 18.1% | 6.73% (active) | 8.01% (active) | 63.9% | 0.981% (active) | -52.7% (active) | -71.1% (active)
